Results published in PubChem BioAssay AID540299 (ICCB-Longwood Screening Facility, Harvard Medical School, 2011).
Values joined by “and” are separate entries in the source; they are usually repeats but may differ in a detail not shown here. Equal entries are not always repeated. About 440 (0.44%) of roughly 100,000 compounds were called active. The sample holds actives, similar compounds and a random draw of the others, so the mix is not that of the screen. Cut-off read from the data, not from the text of the source: active = inhibition above about 21% (passing the limit was not always enough); inactive = the rest. More than one record can exist for a structure, and the calls need not agree.

biological target: 1,4-dihydroxy-2-naphthoyl-CoA synthase (Mycobacterium tuberculosis (strain ATCC 25618 / H37Rv)) (UniProt P9WNP5); experiment: M. tuberculosis MenB inhibitors, primary screen, biochemical, absorbance (AID 540299); settings: MenB enzyme assay, absorbance read-out; stronger effect = higher value; concentration not given here
Sequence (P9WNP5 whole entry, looked up): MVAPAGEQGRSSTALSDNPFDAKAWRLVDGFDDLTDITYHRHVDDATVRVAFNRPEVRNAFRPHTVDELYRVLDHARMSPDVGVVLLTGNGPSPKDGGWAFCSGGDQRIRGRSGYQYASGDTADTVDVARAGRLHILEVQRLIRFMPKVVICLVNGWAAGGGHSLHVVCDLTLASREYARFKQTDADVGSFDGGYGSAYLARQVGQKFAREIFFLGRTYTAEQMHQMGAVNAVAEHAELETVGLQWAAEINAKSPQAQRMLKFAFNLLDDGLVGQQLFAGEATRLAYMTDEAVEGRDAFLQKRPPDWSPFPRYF

Structure (SMILES) | inhibition
O=C(NCCc1ccccc1)Nc1ccccc1 | 8.56% (inactive)
CCO/C=N/c1c(C(=O)OCC)c2nc3ccccc3nc2n1Cc1ccccc1 | -29.7% (inactive)
Cn1nnc(C(O)CNCc2ccc(F)cc2)n1 (stereo not drawn) | 29.6% (active)
O=C(O)c1ccc2[nH]c(=O)c(=O)[nH]c2c1 | 6.67% (inactive) and 1.98% (inactive)
Cc1ccccc1NC(=O)COC(=O)c1ccccc1 | 4.34% (inactive)
CCOC(=O)C1(Cc2ccc(O)cc2)NC(c2ccccc2F)C2C(=O)N(C)C(=O)C21 (stereo not drawn) | -10.9% (inactive)
COc1ccc(-c2nc3sc(-c4ccc(OC)cc4)nc3s2)cc1 | 26.2% (active)
Cc1cc(C)nc(SCC(=O)N2CCCC2c2cccs2)n1 (stereo not drawn) | -1.45% (inactive)
CCNc1nnc(-c2ccc(C)cc2)s1 | -8.94% (inactive)
Cc1cccc(C(=O)Nc2ccc(NC(=O)c3ccco3)cc2)c1 | -25.7% (inactive)
CC1CN(C(=O)COC(=O)c2c(F)cccc2F)CC(C)O1 (stereo not drawn) | -14.9% (inactive)
CC1C(=O)N2CCCc3cc(S(=O)(=O)NCc4ccc(F)cc4)cc1c32 (stereo not drawn) | -7.22% (inactive)
O=C1CCC(=O)N1CNc1ccc(-c2ccccc2)cc1 | -8.33% (inactive)
O=C1CC2NCCc3cccc1c32 (stereo not drawn) | -9.34% (inactive)
O=C(Nc1ccccc1C(=O)N1CCCC1)Oc1ccccc1 | 3.13% (inactive)
CCC(/C=N/N1C(=O)c2ccccc2C1=O)CC | 4.86% (inactive)
CCCC(CCC)C(=O)Nc1ccc(NC(=O)c2ccco2)cc1 | 34.4% (active)

Structure (SMILES) | inhibition
CCc1ccc2[nH]c(=O)c(CN(Cc3ccco3)C(=O)c3ccccc3)cc2c1 | -39% (inactive)
COc1ccc(OCC(=O)N2CCC(C(N)=O)CC2)cc1 | -7.08% (inactive)
CCN(c1ccccc1)S(=O)(=O)c1cccc(C(=O)O)c1 | -9.9% (inactive)
CCOC(=O)c1cnc2cc(C(F)(F)F)ccc2c1N1CCCCCC1 | -32.7% (inactive)
O=C(O)CSc1nnc(COc2ccc(Cl)cc2)n1-c1ccc(Br)cc1 | -31.3% (inactive)
CCN(CC)C(=O)N1CCc2cc(OC)c(OC)cc2C1c1cc2cc(C)ccc2n(C(=O)N(CC)CC)c1=O (stereo not drawn) | 4.68% (inactive)
Cc1cc(C)n(CC(O)CNCc2ccco2)n1 (stereo not drawn) | -21.2% (inactive)
CC(c1ccccc1)n1cnc2c(oc3ccccc32)c1=O (stereo not drawn) | 7.36% (inactive)
COc1ccc(C2NNC(=S)S2)cc1 (stereo not drawn) | 1.67% (inactive)
C(=C\c1ccccc1)/CNCCCN1CCOCC1 | -52.5% (inactive)
CCOc1ccc(CN(C)C(C)c2nnc(-c3ccc(C)cc3)o2)cc1 (stereo not drawn) | -8.7% (inactive)
CN1C(=O)C(S(=O)(=O)c2ccccc2)C2CC1(C)Oc1ccccc12 (stereo not drawn) | 11.3% (inactive)
C/[N+]([O-])=C\c1ccc(-c2ccccc2)cc1 | -18.5% (inactive)
Cc1ccc(NC(=O)c2nc[nH]c2C(=O)N2CCCCC2)c(C(=O)c2ccccc2)c1 | 39.3% (active) and -17.8% (inactive)
O=C(O)C1CCCN(C(=O)c2cnn(-c3ccccc3)c2-n2cccc2)C1 (stereo not drawn) | 1.1% (inactive)
CCOC(=O)CN1CCC(n2nnc3cc(C(F)(F)F)ccc32)CC1 | 40.1% (active)
